Reference: the supplement of paper PMC13380429

What was measured:
[1] = test system: Vero E6 infected with SARS-CoV-2; assay: morphology score (similarity to uninfected cells); higher = more like uninfected cells; settings: 24 h
[2] = test system: Vero E6 infected with SARS-CoV-2; assay: SARS-CoV-2 infection rate relative to infected DMSO; higher = more infection, active = 60 or less; settings: 24 h

SMILES | morphology score [1] | SARS-CoV-2 infection rate [2]
COC(=O)N[C@H](C(=O)N1CCC[C@H]1C(=O)Nc1ccc([C@@H]2CC[C@@H](c3ccc(NC(=O)[C@@H]4CCCN4C(=O)[C@@H](NC(=O)OC)C(C)C)cc3)N2c2ccc(C(C)(C)C)cc2)cc1)C(C)C [ombitasvir] (10 µM) | 0.125 | 113% (inactive)
CCCCC1(COC(=O)CCC(=O)O)C(=O)N(c2ccccc2)N(c2ccccc2)C1=O [suxibuzone] (10 µM) | 0.183 | 94.5% (inactive)
Cn1cncc1[C@@](N)(c1ccc(Cl)cc1)c1ccc2c(c1)c(-c1cccc(Cl)c1)cc(=O)n2C [tipifarnib] (0.833333 µM) | 0.398 | 89% (inactive)
c1cnc(N2CCN(Cc3ccc4c(c3)OCO4)CC2)nc1 [piribedil] (10 µM) | 0.0979 | 98.5% (inactive)
Cc1c(-c2ccc(-c3ccccc3F)cc2)nc2ccc(F)cc2c1C(=O)O [brequinar] (10 µM) | 0.115 | 95% (inactive)
O=C(c1ccc(Cl)cc1)N(Cc1ccccc1)C1CCCCC1 (10 µM) | -0.00245 | 103% (inactive)
CN1CCN(c2nc(C3=C(c4c[nH]c5ccccc45)C(=O)NC3=O)c3ccccc3n2)CC1 [sotrastaurin] (10 µM) | 0.0619 | 119% (inactive)
CC(C)Oc1cccc(-n2c(CCc3c[nH]c4ccc(Br)cc34)nc3ccccc3c2=O)c1 (10 µM) | 0.149 | 93% (inactive)
CNC(=S)C1(c2ccccn2)CCCS1 (stereo not drawn) [picartamide] (10 µM) | -0.0189 | 106% (inactive)
O=Nc1ccc(O)c2ncccc12 (10 µM) | -0.131 | 108% (inactive)
COc1ccc(C(=O)CC2(O)C(=O)Nc3c(Cl)ccc(Cl)c32)cc1 (stereo not drawn) (0.833333 µM) | 0.00554 | 95% (inactive)
O=C(O)C1CSCN1 (stereo not drawn) [timonacic] (10 µM) | -0.0905 | 110% (inactive)
OCCC#Cc1nc(-c2ccc(F)cc2)c(-c2ccncc2)n1CCCc1ccccc1 (10 µM) | 0.0292 | 101% (inactive)
CCCCCCCCCCC[C@@H](C[C@@H]1OC(=O)[C@H]1CCCCCC)OC(=O)[C@H](CC(C)C)NC=O [orlistat] (10 µM) | 0.226 | 100% (inactive)
CC(=O)N[C@@H](CCC(N)=O)C(=O)O [aceglutamide] (10 µM) | -0.137 | 105% (inactive)
Cc1cc(C(=O)Nc2cccc(C(=O)Nc3cccc(C(F)(F)F)c3)c2)on1 (10 µM) | -0.209 | 115% (inactive)
Clc1ccc2c(c1)CCc1cccnc1C2=C1CCNCC1 [desloratadine] (10 µM) | 0.351 | 76% (inactive)
Nc1nccs1 [aminothiazole] (10 µM) | 0.0165 | 104% (inactive)
Cc1ccc2c(c1)[C@]13CCCC[C@@H]1[C@H](C2)N(C)CC3 [dimemorfan] (10 µM) | 0.368 | 92.5% (inactive)
OCCNCCCOc1cccc(Cl)c1Cl (0.833333 µM) | 0.093 | 112% (inactive)
O=C(O)c1ccc(N2C(=O)/C(=C/c3ccc(-c4ccc([N+](=O)[O-])cc4)o3)C=C2c2ccccc2)cc1 (10 µM) | 0.184 | 93% (inactive)
O=C1NCC2(CCN(CCc3ccccc3)CC2)O1 [fenspiride] (10 µM) | 0.208 | 101% (inactive)
CCn1ccnc1CC1COc2ccccc2O1 (stereo not drawn) [imiloxan] (10 µM) | -0.00924 | 99% (inactive)
CCC1(CC)C(=O)C=CNC1=O [pyrithyldione] (10 µM) | -0.0471 | 107% (inactive)
c1ccc(-c2oc3ncnc(NC[C@@H]4CCCO4)c3c2-c2ccccc2)cc1 (10 µM) | 0.0044 | 106% (inactive)
O=C(COP(=O)(O)O)[C@@H](O)[C@H](O)[C@H](O)COP(=O)(O)O [fosfructose] (10 µM) | -0.202 | 120% (inactive)
CC(=O)c1ccc2c(c1)N(CCCN(C)C)c1ccccc1S2 [acepromazine] (10 µM) | 0.192 | 104% (inactive)
Oc1cccc(-c2c3nc(c(-c4cccc(O)c4)c4ccc([nH]4)c(-c4cccc(O)c4)c4nc(c(-c5cccc(O)c5)c5ccc2[nH]5)CC4)C=C3)c1 [temoporfin] (0.833333 µM) | -0.0311 | 111% (inactive)
COc1cc(C(=O)NS(=O)(=O)c2ccccc2C)ccc1Cc1cn(C)c2ccc(NC(=O)OC3CCCC3)cc12 [zafirlukast] (10 µM) | 0.282 | 105% (inactive)
